Source: PubChem BioAssay (National Center for Advancing Translational Sciences (NCATS))
G9a block: blocks human histone lysine methyltransferase G9a; actives 8.8% (n = 350,000); AID 504332; G9a H3K9 monomethylation, AlphaScreen, 2 h; Potency, µM (top dose mostly 102 µM), usual class: inhibitors; Q96KQ7; further: nearly all actives have a fitted effect of over 75% in size
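Readings reflect AlphaScreen signal from monomethyl-H3K9 antibody detection. HMT at 20 nM; substrate b-H3K9 500 nM; cofactor SAM 20 uM; 2 h RT reaction; compounds tested as titrations in qHTS with 15 min preincubation.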
BAZ2B inh: blocks human BAZ2B; Q9UIF8; AlphaScreen BAZ2B-H3K14Ac peptide displacement; Potency, µM (doses to about 114 µM), usual class: inhibitors; actives 4.4% (n = 360,000); AID 504333; further: nearly all actives have a fitted effect of over 60% in size
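Complex of BAZ2B and biotin-H3K14Ac (50 nM apiece) forms over 30 min at RT, then faces library compounds up to 110 uM for another 30 min; AlphaScreen beads added, 20 min dark incubation, luminescence read.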
L3MBTL1 block: L3MBTL1 (human) inhibition; Q9Y468; AlphaScreen L3MBTL1–H3K9me1 peptide binding; Potency, µM (highest dose often 57.1 µM), hits mostly inhibitors; actives 0.66% (n = 230,000); AID 485360; further: nearly all actives have a fitted effect of over 60% in size
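Read-out is AlphaScreen signal from streptavidin donor and nickel chelate acceptor beads (10 ug/mL final each) bridging L3MBTL1 (50 nM) and biotinylated K9-monomethylated H3(1-15) peptide (75 nM), after 30 min compound exposure at room temperature.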
HP1b binding inh: HP1-beta chromodomain-methylated histone interaction inhibition; AlphaScreen HP1-beta / biotin-H3K9me3 peptide binding; AID 540317; Potency, µM (highest dose often 114 µM), usual class: inhibitors; actives 0.56% (n = 390,000); P83916; further: nearly all actives have a fitted effect of over 70% in size
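Compound inhibition of the preformed complex between 50 nM HP1-beta and 50 nM biotinylated H3K9me3 peptide was read by AlphaScreen. Buffer was PBS pH 7.4 with 0.01% Tween-20. Incubations ran 30 min at room temperature, with 10 ug/mL donor/acceptor beads.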
JMJD2A Tudor: blocks the human JMJD2A Tudor domain | O75164 | AlphaScreen JMJD2A-Tudor / H3K4me3 peptide binding | Potency, µM (titrated, usually from 114 µM), most hits filed as inhibitors | actives 4.4% (n = 390,000) | AID 504339; further: nearly all actives have a fitted effect of over 50% in size
Large screens that a line does not name were inactive. The list is not random: actives were taken first. Their share in the collection is about 11%. The call rests on the fitted dose curve; in most records, active means well fitted inhibition curve with a large enough effect; inconclusive means small, poorly fitted or top-dose-only effect; inactive means no such curve, though single readings can be large or run the other way.

O=C(O)C1=NN(c2cc(Cl)c(S(=O)(=O)O)cc2Cl)C(=O)C1	JMJD2A Tudor 6.3µM (no result: G9a block, BAZ2B inh, L3MBTL1 block)
CN(c1ccc(C(=O)N2CCOCC2)cc1[N+](=O)[O-])C1CCCCC1	G9a block inconclusive, BAZ2B inh 50µM
Cc1cc(C)cc(N=C2SC(CC(=O)Nc3ccccc3)C(=O)N2CCN2CCOCC2)c1 (stereo unspecified)	G9a block 50.1µM, BAZ2B inh inconclusive, JMJD2A Tudor inconclusive
COc1ccc(C(=O)NC2(C(F)(F)F)NC(=O)N(CCCc3ccccc3)C2=O)cc1OC (stereo unspecified)	JMJD2A Tudor 79µM
Cc1cc(=O)[nH]c2ccccc12	none
Cc1ccc(O)cc1	none (no result: BAZ2B inh, L3MBTL1 block, HP1b binding inh, JMJD2A Tudor)
CCOC(=O)c1cccc(NC(=O)CN2C(=O)CC(C)(C)Sc3ccccc32)c1	none (no result: L3MBTL1 block)
COC(=O)c1c(NC(=O)CS(=O)(=O)c2ccc(C)cc2)sc2c1CCCCC2	none (no result: L3MBTL1 block)
CCc1nc(-c2cc(S(=O)(=O)N3CCN(c4ccccc4F)CC3)ccc2OC)no1	none (no result: L3MBTL1 block)
Cc1ccccc1Nc1c(-c2ccc(Cl)s2)nc2c(C)cccn12	BAZ2B inh inconclusive, HP1b binding inh inconclusive, JMJD2A Tudor inconclusive (no result: L3MBTL1 block)
O=C(Nc1nnc(SCC(=O)N2CCCC2)s1)C1CC(=O)N(c2ccc(F)cc2)C1 (stereo unspecified)	G9a block 20µM (no result: L3MBTL1 block)
O=C(NCc1n[nH]c(=S)n1-c1ccc(Cl)c(Cl)c1)c1cccs1	G9a block inconclusive, BAZ2B inh inconclusive (no result: L3MBTL1 block)
Cn1c(=O)n(C)c2cc(/C=N/N=C3/NC(=O)C(CC(=O)O)S3)ccc21 (stereo unspecified)	BAZ2B inh 50µM, HP1b binding inh inconclusive, JMJD2A Tudor 32µM
COc1ccc2[nH]c(C)c(C(=O)CN3CCN(C(=O)c4ccco4)CC3)c2c1	G9a block 50.1µM
CCOCCCn1c(=S)[nH]c2cc(C(=O)N3CCC(C(N)=O)CC3)ccc2c1=O	G9a block 35µM, BAZ2B inh inconclusive, JMJD2A Tudor 8.9µM
Cc1cc(C)cc(N2C(=O)CC(Sc3nnnn3-c3ccccc3)C2=O)c1 (stereo unspecified)	BAZ2B inh inconclusive
N#Cc1nc(Nc2ccccc2)nc(NC2CCCCC2)n1	none (no result: G9a block, BAZ2B inh, L3MBTL1 block, HP1b binding inh)
Cc1cncn1CCc1nc2c3ccccc3nc(SCC(=O)Nc3ccc(F)cc3)n2n1	none (no result: L3MBTL1 block)
COc1ccccc1NC(=O)CSc1nc2ccccc2c2nc(-c3ccccc3)nn12	JMJD2A Tudor 32µM (no result: L3MBTL1 block)
Cc1ccc(-c2cn(CCN)c(-c3ccncc3)n2)cc1	BAZ2B inh inconclusive, JMJD2A Tudor inconclusive
CCOc1cc(N2CCOCC2)c(OCC)cc1NC(=O)c1cc(S(=O)(=O)N2CCOCC2)ccc1Cl	G9a block 50µM, BAZ2B inh inconclusive, JMJD2A Tudor inconclusive
COc1ccccc1C(=O)NC(=O)COC(=O)c1nc(Cl)ccc1Cl	none
COc1cccc(/C=N/n2c(C3CCCCC3)n[nH]c2=S)c1	G9a block 2.5µM, JMJD2A Tudor 32µM (no result: L3MBTL1 block)
Cc1cccnc1NC(=O)c1ccc(NS(=O)(=O)c2ccc3[nH]c(=O)[nH]c3c2)cc1	none
CC1=C(C(=O)OCc2ccccc2)C(c2ccsc2)C(C#N)=C(N)O1 (stereo unspecified)	G9a block inconclusive
COc1ccc(CCNC(=O)c2ccc(OCC(=O)N3CCOCC3)c(OC)c2)cc1OC	none (no result: G9a block, L3MBTL1 block)
CCOC(=O)C1=C(C)N=c2s/c(=C/c3ccccc3)c(=O)n2C1c1ccc(OC)c(OC)c1 (stereo unspecified)	none
Cc1ccc(N(C)C(=O)C2CCN(S(=O)(=O)c3cn(C)cn3)CC2)cc1	none (no result: L3MBTL1 block)
CCN1CCN(c2ccc(S(=O)(=O)N3CCOCC3)cc2NC(=O)/C=C/c2ccc(C)cc2)CC1	none
CCn1c([N+](=O)[O-])nc2c1c(=O)[nH]c(=O)n2C	G9a block 40µM
Cn1c(SCC(=O)N2CCOCC2)nnc1-c1cccc(NC(=O)c2ccccc2F)c1	G9a block inconclusive
COC(=O)c1ccc(C(=O)O)nc1	BAZ2B inh 18µM, L3MBTL1 block inconclusive, HP1b binding inh inconclusive, JMJD2A Tudor 13µM (no result: G9a block)
CCN(CC)CCN1C(=O)C(=O)/C(=C(/O)c2ccc(OC)cc2)C1c1ccco1 (stereo unspecified)	G9a block 40µM
Fc1ccc(-c2nc3nc4ccccc4nc3n2Cc2ccco2)cc1	none
Cc1cc(NS(=O)(=O)c2ccc(NC(=O)COc3ccc(Br)cc3)cc2)nc(C)n1	JMJD2A Tudor 20µM (no result: G9a block, L3MBTL1 block)
O=C(NCC(c1ccco1)N1CCc2ccccc21)c1c(F)cccc1F (stereo unspecified)	BAZ2B inh inconclusive
CC(=O)CSc1nnc2[nH]c(=O)cc(N)n12	none (no result: L3MBTL1 block)
COc1ccc2oc(=O)c(C(=O)N3CCN(C(=O)c4ccccc4)CC3)cc2c1	none (no result: L3MBTL1 block)
O=C(CCN1C(=O)/C(=C/c2cccs2)SC1=S)Nc1ccc(O)cc1	none (no result: L3MBTL1 block)
CN=c1scc(-c2ccc([N+](=O)[O-])cc2)n1/N=C/c1ccco1	G9a block 50µM, BAZ2B inh inconclusive (no result: L3MBTL1 block)
CCOC(=O)C1CCCN(C(=O)/C=C/c2ccccc2[N+](=O)[O-])C1 (stereo unspecified)	JMJD2A Tudor inconclusive
Cc1ccc(C2=Nc3ccccc3N(CC(=O)Nc3ccccc3F)C(=O)C2)cc1C	none (no result: L3MBTL1 block)
COc1ccc2c3c(c(=O)oc2c1)C1O[C@](c2ccsc2)(Cc2cc(C#N)ccc21)O3	G9a block inconclusive, BAZ2B inh 13µM (no result: L3MBTL1 block, HP1b binding inh, JMJD2A Tudor)
COc1ccc(N2CCN(S(=O)(=O)c3cc(C)ccc3OC)CC2)cc1	G9a block inconclusive, BAZ2B inh 45µM, HP1b binding inh inconclusive, JMJD2A Tudor inconclusive
Cn1nc(C(=O)NCc2ccccc2)c2ccccc2c1=O	none (no result: L3MBTL1 block)
CCCCCNC(=O)c1ccc(NS(=O)(=O)c2ccc3[nH]c(=O)[nH]c3c2)cc1	G9a block 32µM, JMJD2A Tudor inconclusive (no result: L3MBTL1 block)
COc1cccc(C2CC(=O)Nc3cc4c(cc32)OCCO4)c1OC (stereo unspecified)	none (no result: L3MBTL1 block)
O=C(O)c1cccc(CN2C(=O)SC(Nc3cccc4ccccc34)C2=O)c1 (stereo unspecified)	G9a block 50µM, BAZ2B inh inconclusive
CCCCC(CC)CN=C(N)NC(N)=NCCCCCCN=C(N)NC(N)=NCC(CC)CCCC (stereo unspecified)	JMJD2A Tudor 79µM
FC(F)(F)c1ccccc1CN1CCC(Cc2ccccc2)CC1	G9a block 22µM, HP1b binding inh inconclusive, JMJD2A Tudor 13µM
O=C(CNC(=O)c1ccc(Br)o1)Nc1ccc(F)c(S(=O)(=O)N2CCOCC2)c1	G9a block 44.7µM
CC1CCCC(C)N1C(=O)COC(=O)c1cncc(Br)c1 (stereo unspecified)	none (no result: G9a block, BAZ2B inh)
OCC1CCCN(Cc2ccc(-c3ccccc3)cc2)C1 (stereo unspecified)	BAZ2B inh inconclusive, HP1b binding inh inconclusive, JMJD2A Tudor 2.2µM (no result: G9a block)
COC(=O)c1cc(Br)c(=O)n(CCc2ccccc2)c1	none
CCOc1ccccc1-n1c(SCC(=O)Nc2ccccc2C(=O)O)nc2ccccc2c1=O	G9a block 50µM (no result: L3MBTL1 block)
CCOC(=O)C1CCCN(Cc2nc(N)nc(Nc3ccccc3OC)n2)C1 (stereo unspecified)	BAZ2B inh inconclusive, JMJD2A Tudor 56.2µM
CCC(c1nnnn1Cc1ccco1)N1CCN(c2cc(Cl)ccc2C)CC1 (stereo unspecified)	BAZ2B inh inconclusive, HP1b binding inh inconclusive, JMJD2A Tudor 50µM
C=CCSc1nc2c(sc3nc(C)cc(C)c32)c(=O)[nH]1	G9a block 45µM
C#CCOCCOCCOCCNc1nc(N2CCN(C(=O)CCCCCCCCCCNC(=O)[C@H]([C@@H](C)CC)n3cc(CCCCCN)nn3)CC2)nc(N2CCN(C(=O)CCCCCCCCCCNC(=O)[C@@H]([C@H](C)O)n3cc(C)nn3)CC2)n1	BAZ2B inh 56.2µM, HP1b binding inh inconclusive, JMJD2A Tudor 56.2µM
